# Source: PubChem
# TIM10 inh – TIM10 yeast growth inhibition; S. cerevisiae TIM10 strain growth, BacTiter-Glo luminescence, 24 h; inhibition, % at 10 µM; 330,000 tested, 1.4% active; AID 463195;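 active = inhibition of 40% or more at the single tested concentration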;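 also: wild-type TIM10 isogenic control strain grown at permissive 25 °C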
# tim23-1 inh – inhibits growth of tim23-1 mutant yeast; S. cerevisiae tim23-1 growth, BacTiter-Glo luminescence, 24 h; inhibition, % at 20 µM; 330,000 tested, 1.3% active;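 active = growth inhibition of the mutant yeast at or above 50%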;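 also: temperature-sensitive mutant grown at 25 °C; plate controls were DMSO-treated mutant yeast for no effect and medium wells lacking yeast for full effect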
# tim10-1 inh – tim10-1 yeast growth inhibition. AID 463190. S. cerevisiae tim10-1 ts strain growth, BacTiter-Glo, 24 h. inhibition, % at 20 µM. 330,000 tested, 2.2% active;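 active = inhibition of at least 40%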;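 also: mutant grown at 25 °C; 0% = DMSO wells with yeast and 100% = wells holding no yeast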
# PfHsp90 set2 – inhibits growth of yeast expressing Plasmodium falciparum Hsp90 | S. cerevisiae expressing PfHsp90, BacTiter-Glo ATP, 48 h; yeast lacking PDR1 and PDR3 efflux regulators | inhibition, % at 9.4 µM | 310,000 tested, 0.32% active | AID 504621;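 active = every replicate shows inhibition above about 80%, whatever the replicate mean, limit read from the data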;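 also: 0% = DMSO neutral controls and 100% = 20 µM radicicol positive controls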
# Mot1-301 SUMO – blocks SUMOylation pathway, rescuing yeast Mot1-301 growth; S. cerevisiae Mot1-301 growth rescue, ATP luminescence, 38.5C; percent above DMSO median, 100 means doubled; growth rescue, % at 18.8 µM; 320,000 tested, 1% active;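 active = every valid replicate shows activation above 250% relative to neutral control wells; inactive = the rest, any valid replicate at or below 250%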;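 also: OY570 slx delta 5 strain wells were the positive control but not used for scaling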
# The depositor's hits bear a star; . = not tested or not shown; + = active, no number; ! = not confirmed by another sample. An excerpt weighted towards active compounds, which were near 4.4% of everything screened.
SMILES,TIM10 inh,tim23-1 inh,tim10-1 inh,PfHsp90 set2,Mot1-301 SUMO
Cn1nc(C(C)(C)C)c([N+](=O)[O-])c1C(=O)N1CCOCC1,7.3,-1.6,-12.5,12.0,10.2
Cc1nn(-c2ccccc2)c(-c2ccccc2[N+](=O)[O-])c1C(=O)O,10.0,1.3,3.0,-3.5,293.8*
O=c1[nH]c2ccc(S(=O)(=O)N3CCCCC3)cc2[nH]1,5.0,3.7,1.8,3.2,-22.6
O=C(Cn1c(=O)c2sccc2n(Cc2cccc([N+](=O)[O-])c2)c1=O)NCCc1ccccc1,0.9,-11.7,3.8,-0.6,883.7*
CCOc1ccccc1Nc1nnc(SCC(=O)Nc2cccc(S(=O)(=O)NC3=NCCCCC3)c2)s1,9.0,13.3,9.8,.,677.1*
CCOC(=O)c1ccc(NC(=S)N2CCCC(C)C2)cc1 (centres undefined),26.6,5.0,24.8,0.1,10.0
C[C@H]1CN([C@@H](C)CO)C(=O)c2cc(NC(=O)NC3CCCCC3)ccc2O[C@H]1CN(C)C(=O)Nc1ccc(C(F)(F)F)cc1,11.8,5.2,23.2,-9.7,-13.1
COc1ccc(-c2sc3ccccc3c2/C=C/c2ccncc2)cc1,-71.4,-44.6,-109.6,106.2*,130.8
O=C1/C(=C\c2ccc(Cl)c(Cl)c2)CN(C(=O)CCN2CCOCC2)C/C1=C/c1ccc(Cl)c(Cl)c1,.,.,.,107.3*,.
COc1ccc(NC(=S)Nc2ccc(Oc3ccccc3)cc2)cc1,1.3,-4.2,5.0,-11.0,276.8*
O=C(c1ccc([N+](=O)[O-])cc1)N1C=CC(C(F)(F)F)=NCC1,4.1,11.2,-0.2,6.2,346.5*
O=C1OCCC1Sc1nnc(-c2ccc3c(c2)OCO3)n1-c1ccccc1 (centres undefined),7.9,2.4,18.3,10.1,339.6*
CN(C)CCOC(c1ccccc1)c1ccccc1,-3.7,.,-12.5,26.0,-3.6
O=C1c2cc(F)ccc2-n2c1nc1ccccc1c2=O,9.0,30.2,-10.8,89.6*,-21.9
O=C(N/N=C\c1coc2ccccc2c1=O)c1ccco1,-9.1,21.0,-48.0,-0.1,460.9*
C=CC(n1cncn1)C(O)(c1ccccc1)c1ccccc1 (centres undefined),-217.7,-293.5,-45.1,104.8*,-53.2
O=C(COC(=O)c1cncc(Br)c1)NC1CCCCC1,-22.1,1.0,-1.3,-30.5,-17.5
CC(C)(C)S(=O)(=O)c1ccc(S(=O)(=O)C(C)(C)C)s1,5.6,13.7,-5.4,.,949.5*
C=CCn1c(SCC(=O)NCC(c2ccccc2)N(C)C)nnc1C1CCCCC1 (centres undefined),3.3,-11.5,-3.1,-11.8,-9.9
O=C(CSc1ccccc1)Nc1ccc2sccc2c1,5.2,5.4,9.2,-7.5,-3.0
O=C(c1cc(-c2cccs2)on1)N1CCOCC1,9.6,7.6,4.4,5.3,-7.6
Cc1ccnc(NC(=O)CNC(=O)c2cccs2)c1,5.4,-4.0,5.9,-19.5,-9.9
CN(C(=O)c1cccc(NC(=O)C2CCN(C(=O)OC(C)(C)C)CC2)c1)C1CCCCC1,-5.3,3.6,-4.1,-22.6,-15.8
Oc1c(CN2CCCCC2)cc(Br)c2cccnc12,24.2,21.0,10.7,104.0*,152.4
Cc1ccccc1OCCC(=O)OCC(=O)Nc1ccc2[nH]c(=O)[nH]c2c1,1.4,-7.0,-13.9,-13.5,278.9
SMILES,TIM10 inh,tim23-1 inh,tim10-1 inh,PfHsp90 set2,Mot1-301 SUMO
Cc1cccc(CSCc2ccc(C(=O)NCC3CCCO3)o2)c1 (centres undefined),-54.4,0.4,-11.7,15.5,315.0*
Oc1ccccc1N1CCN(c2nnnn2-c2ccccc2)CC1,-3.5,24.3,7.0,-16.8,439.0*
Cc1ccc(NC(=O)c2sc3nc(C)nc(N4CCN(c5ccccn5)CC4)c3c2C)c(C)c1,16.4,33.0,16.5,28.9,15.3
CCn1c2c(c(=N)c3c1CCC3)CCCC2,1.7,-7.9,-13.2,.,18.7
O=c1cc(CSc2ccc(Cl)cc2)nc(-c2ccccn2)[nH]1,-33.4,25.0,27.1,105.0*,54.8
Cc1cc(C(C)(C)CC(C)(C)C)ccc1OCCOCC[N+](C)(C)Cc1ccccc1,7.8,22.9,5.0,113.1*,377.6
O=S(=O)(c1ccc2c(c1)OCCO2)N1C[C@@H]2C[C@H]1CN2S(=O)(=O)c1c(F)cccc1F,-2.0,21.3,14.1,8.9,-7.5
CSc1nnc(SCC(=O)Nc2ccc3[nH]c(=O)[nH]c3c2)s1,5.9,-13.7,-5.7,17.5,-4.1
CNC(CC(=O)c1ccc([N+](=O)[O-])cc1)C(Cl)(Cl)Cl (centres undefined),.,.,.,109.3*,-33.5
COc1ccc2[nH]c3c(c2c1)CCN1C(=O)C(CC(=O)NCCCn2ccnc2)C[C@H](C(=O)N2CCOCC2)[C@@]31C (some centres undefined),-7.9,21.4,-7.6,-0.1,.
COC(=O)Nc1ccc(Oc2ccccc2)cc1,16.1,22.3,29.2,.,278.1*
COc1ccc2c(c1)OC[C@H]1[C@H]2N2C(=O)c3ccc(C)cc3NC(=O)[C@@]2(C)[C@H]1c1ccccc1,14.0,33.3,12.1,10.6,355.7*
Cc1nn(-c2ccccc2)c(N)c1C(O)(CC(=O)C(F)(F)F)C(F)(F)F (centres undefined),-20.2,8.4,4.3,-45.0,333.3*
Cc1ccc(S(=O)(=O)N2[C@@H](c3ccc(Cl)cc3)C(C(=O)O)=CC[C@H]2c2cccc(Cl)c2)cc1,17.6,33.8,27.4,-14.1,-0.3
CC(NC(=O)COc1cccc(Br)c1)C(=O)O (centres undefined),-0.3,4.2,20.0,-19.3,997.2*
Cc1cc(Cl)ccc1OCCCC(=O)NNC(=O)c1ccccc1O,-6.8,-3.0,11.4,.,221.1
COc1ccc(-n2cc(-c3ccc(OC)c(OC)c3)[nH]c2=S)cc1,3.7,-2.9,11.4,10.0,545.0*
Cc1c(OCC(=O)C(C)(C)C)ccc2c(-c3ccccc3)cc(=O)oc12,-107.5,1.9,-28.5,96.1*,-17.5
CN(C)c1ccc(C(C(=O)NCc2ccccc2)N(Cc2ccco2)C(=O)c2snc(C(N)=O)c2N)cc1 (centres undefined),.,.,.,-36.0,9.0
O=[N+]([O-])c1ccc(Oc2ncccn2)cc1,-6.8,-7.0,9.8,.,136.6
Cc1ccnc(SCCn2c(N3CCCCC3)nc3c2c(=O)n(C)c(=O)n3C)n1,5.4,24.3,36.2,-3.6,913.0
NC(=O)c1sc(=S)n2c1[nH]c(=O)c1sccc12,2.3,1.8,4.3,.,729.8*
Cc1cccc(N2CCN(C(=O)C3(S(=O)(=O)c4ccc(Cl)cc4)CC3)CC2)c1C,-1.8,-5.5,-27.9,-6.4,-9.4
CCC(C)NC(=O)c1cn(CC)c2cc(N3CCN(C(=O)c4ccco4)CC3)c(F)cc2c1=O (centres undefined),10.9,6.2,18.1,-20.2,-6.0
NC(=O)c1ncc(C(F)(F)F)cc1Oc1cccc(C(F)(F)F)c1,2.6,11.4,6.2,2.0,309.3*
COc1cccc(/C=N/Nc2nc(-c3cccnc3)nc3ccccc23)c1,7.8,24.4,34.4,-16.7,313.7*
